Source: PubChem BioAssay (NCI)
Values joined by “and” are separate entries in the source; they are usually repeats but may differ in a detail not shown here. Identical values can stand only once. The panel holds about 79,000 compounds, 15% with a hit somewhere; the sample as a whole holds those more often. Values without a mark were called inactive. Active and inactive are the calls of the source. Cut-off read from the data, not from the text of the source: active = growth inhibition above about 70%; inactive = the rest.

Key:
[1] = NCI Yeast Anticancer Drug Screen. Data for the rad50 strain (AID 155);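 note: 0% = growth of vehicle-only cultures of the same strain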; conditions: S. cerevisiae rad50 strain growth inhibition, hits give high values; at 50.0 µM unless noted
Outline: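 A DNA repair-deficient yeast mutant serves as the test organism; compound-induced growth inhibition is calculated against vehicle-treated cells.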

[2] = NCI Yeast Anticancer Drug Screen. Data for the mec2-1 strain (AID 157); conditions: S. cerevisiae mec2-1 strain, hits give high values; at 50.0 µM unless noted
Outline: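 Using mec2-1 yeast: add compound, measure growth, express inhibition versus vehicle-treated cultures.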

[3] = NCI Yeast Anticancer Drug Screen. Data for the sgs1 mgt1 strain (AID 161);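 note: 0% = growth of cultures given vehicle only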; conditions: S. cerevisiae sgs1 mgt1 strain, hits give high values; at 50.0 µM unless noted
Outline: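 Growth of a repair-deficient yeast mutant was monitored after compound treatment and expressed as inhibition relative to vehicle-treated cultures.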

[4] = NCI Yeast Anticancer Drug Screen. Data for the cln2 rad14 strain (AID 165);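 note: 0% = growth equal to vehicle treated cultures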; conditions: S. cerevisiae cln2 rad14 strain, hits give high values; at 50.0 µM unless noted
Outline: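 Yeast strain cln2 rad14, bearing defects in cell cycle control and DNA repair, serves as the test system; values reflect growth inhibition compared with vehicle.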

[5] = NCI Yeast Anticancer Drug Screen. Data for the bub3 strain (AID 167); conditions: S. cerevisiae bub3 mutant strain, hits give high values; at 50.0 µM unless noted
Outline: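 Inhibition values come from growth of compound-treated mutant yeast normalised to vehicle-treated controls.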

[6] = NCI Yeast Anticancer Drug Screen. Data for the mlh1 rad18 strain (AID 175); conditions: S. cerevisiae mlh1 rad18 strain growth inhibition, hits give high values; at 50.0 µM unless noted
Outline: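 Steps: expose repair-defective yeast to compound; measure growth; express inhibition against vehicle-treated controls.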

| Structure (SMILES) | growth inhibition [1] | growth inhibition [2] | growth inhibition [3] | growth inhibition [4] | growth inhibition [5] | growth inhibition [6] |
| --- | --- | --- | --- | --- | --- | --- |
| COc1ccc(C(=O)CN2CCN(c3ccccc3)CC2)cc1 | 14.7% | -7.05% | 17.1% | -52.6% | 23% | 5.35% |
| Cc1sc2ccccc2[n+]1CCC(=O)O | -23.1% | -14% | -38.6% | -72.8% | -14.8% | -7.65% |
| CCOC(=O)CCC(Br)(Br)Br | 10% | 16% | 1.7% | 12.8% | 4.6% | 10.2% |
| N#CC1(C(=O)c2ccccc2)C=Cc2ccccc2N1C(=O)c1ccccc1 (stereo unspecified) | -6.85% | 16.4% | -0.85% | 12.4% | 26.2% | -19.2% |
| CC(Cl)(c1ccccc1)C1OCCO1 (stereo unspecified) | 1.75% | 19.9% | 8.1% | -20.9% | -5.9% | -1.5% |
| CCOC(=O)C1=C(C)NC(c2ccco2)=C(C#N)C1c1cccc([N+](=O)[O-])c1 (stereo unspecified) | 59.8% | 33.4% | 66% | 68.7% | 63.6% | 70.8% (active) |
| CN(C)c1ccc(/C=C/C=C2\C=Cc3ccccc32)cc1 | 0.55% | -17.9% | -6% | -26.2% | -0.25% | -2.75% |
| COC1OC2COc3ccccc3OC2C2C1N2C(N)=O (stereo unspecified) | 7.4% | 0.7% | 4.5% | -6.65% | -2.85% | 3.8% |
| CCOC(=O)c1ccc2c(c1)C(=O)c1cc([N+](=O)[O-])ccc1-2 | 2.85% | 13.2% | 4.8% | 10.6% | 26.7% | 23.1% |
| CCO[C@@H]1OC(=O)[C@H]2C(c3ccccc3)=NO[C@@H]12 | -13.2% | -22.4% | -9.7% | 7.55% | 13.7% | -4.15% |
| Nc1ncnc(N)c1NC(=O)c1ccc2ccccc2c1 | 8.95% | 35.1% | -1.55% | -1.85% | -20.4% | -21.4% |
| C=C(C)C1CCC2(C)CCC(=O)C(C)=C2C1 (stereo unspecified) | 3.15% | 1.35% | -5.75% | -19.7% | -6.1% | -4.15% |
| Cc1ccc(OCc2ccc([N+](=O)[O-])cc2)cc1 | 1.8% | -12.2% | -12.6% | 13.9% | -16.4% | -16.8% |
| CC(=O)NC1=NC(=O)/C(=C/c2ccc3c(c2)OCO3)N1C | 4.7% | 2.85% | -3.3% | 3% | 5.5% | 10.9% |
| CC1=C2CC3=C(C)C(=O)O[C@H]3C[C@@H](C)[C@@H]2CC1 | 15.2% | 9.9% | 26% | 1.15% | 33.8% | 2.45% |
| COc1ccc(C2=Nc3c(nc(OC)[nH]c3=O)NC(c3ccccc3)C2)cc1 (stereo unspecified) | 12.3% | 10.2% | -10.5% | 7.55% | -8.95% | -21.8% |
| CC(O)c1ccc[cH-]1.CC(O)c1ccc[cH-]1.[Fe+2] (stereo unspecified) | -22% | 4% | -5.55% | -33.1% | 28.7% | 5.7% |
| COc1ccc2nc3ccccc3c(NCCC[N+](C)(C)[O-])c2c1[N+](=O)[O-] | -6.4% | -16.4% | 3.45% | -34.1% | -13.1% | -7.55% |
| O=C1/C(=N\[O-])C(S(=O)(=O)[O-])=Cc2cc(S(=O)(=O)[O-])cc(O)c21.O=C1/C(=N\[O-])C(S(=O)(=O)[O-])=Cc2cc(S(=O)(=O)[O-])cc(O)c21.[Cu+2] | -1.8% | 8.1% | -0.65% | -11.7% | -2.4% | -19.5% |
| CC(=O)OCC1OC(O)C(NC(=O)C(F)(F)F)C(OC(C)=O)C1OC(C)=O (stereo unspecified) | 99.6% (active) | 99.8% (active) | 99.7% (active) | 99% (active) | 99.3% (active) | 99.5% (active) |
| CCCCN(Cc1ccccc1)C(=S)Nc1ccccc1 | 17.4% | 47.8% | 64.4% | 1.85% | 63.5% | 67.3% |

| Structure (SMILES) | growth inhibition [1] | growth inhibition [2] | growth inhibition [3] | growth inhibition [4] | growth inhibition [5] | growth inhibition [6] |
| --- | --- | --- | --- | --- | --- | --- |
| CNc1ccc(C=C2C=CC=C2)cc1 | 41.2% | 1.7% | 48.7% | 5.2% | 7.4% | 55.7% |
| Cc1ccc(NCC(=O)N2CC(=O)Nc3ccccc32)c(C)c1 | -26.2% | -39.1% | -43.8% | -3.4% | -27.7% | -31.3% |
| Cc1ncc(C(N)=S)c(N)n1 | 9.95% | -0.05% | -0.15% | -47.4% | -8.55% | 14.3% |
| O=C(OCC(OC(=O)c1ccccc1)C1OCOC2COCOC21)c1ccccc1 (stereo unspecified) | 3.35% | -1.3% | -5.6% | -24.2% | 0.45% | 11.4% |
| O=C(c1ccccc1)c1ccc2ccccc2c1 | 24.8% | 13% | 0.65% | -13.2% | 14.9% | 28.3% |
| NC(=S)N/N=C/c1ccc([N+](=O)[O-])s1 | 9.65% | 1.1% | 19.9% | 25.1% | 22% | 32.5% |
| O=C1CN(c2cccc(Cl)c2)C(=O)CN1/N=C/c1ccco1 | 18.9% | -14.5% | 18% | 12.7% | 23.8% | 22.1% |
| CCOC(=O)c1sc(SC)nc1NC(=O)c1ccccc1 | -18.4% | -9% | -5.45% | 3.2% | -3.4% | -33.2% |
| O=C(O)c1cc(Cl)cc(C(=O)O)n1 | -19.4% | -1.75% | -11.8% | 16.1% | 4.65% | -1.7% |
| CC1(c2nc3ccccc3[nH]2)CCC(C(N)=O)C(C)(C)O1 (stereo unspecified) | 1.5% | -13.2% | -19.8% | -2.55% | -16.9% | -10.6% |
| O=c1ccc(-c2ccc(-n3ccnc3)cc2)nn1CCO | -39.4% | -49.5% | -24.7% | -2.7% | -38% | -10.8% |
| CCCN(CCC)CC(O)CNc1cc(OC)cc2cccnc12 (stereo unspecified) | 9.75% | -16.2% | 6.7% | -35.7% | 19.9% | 5.7% |
| O=C(O)CC(C(=O)O)C(Cc1ccccc1)c1ccccc1 (stereo unspecified) | -10.2% and 22.4% | -4.25% and 10.9% | 0.35% and 10.1% | -0.05% and 5.95% | -1.6% and 10.1% | -3.15% and -6.55% |
| O=c1c2ccccc2[nH]c(=S)n1CCc1ccccn1 | 2.35% | 6.9% | 64.6% | 8.55% | 14.3% | -7.65% |
| O=Nc1c(S(=O)(=O)O)cc2cc(S(=O)(=O)O)ccc2c1O | 41.9% | 0.55% | 45.2% | 22.4% | 23.1% | 30.4% |
| c1ccc2[nH]c(CSc3nc4ccccc4s3)nc2c1 | 10.1% | 17.2% | 37.5% | 33.6% | -0.75% | 28.6% |
| COc1ccc(/C(Cc2ccccc2)=N/Nc2ccc([N+](=O)[O-])c([N+](=O)[O-])c2)cc1 | 48.1% | -8.15% | 23.5% | 6.35% | 9.7% | 20.1% |
| Nc1c(Br)cc(Br)cc1C(=O)O | 23.9% | -14.1% | 42.2% | 17.1% | -6.95% | 5.7% |
| CC1(C)OC(=O)N=C1c1ccccc1Cl | -18.1% | -18.4% | -11.3% | -11.4% | -15.6% | 7.65% |
| OC(c1ccccc1)c1ccc(C(O)c2ccccc2)cc1 (stereo unspecified) | -14.2% | -19.1% | -8.85% | 33.3% | 5.5% | -8.75% |
